Experimental data taken from PubChem BioAssay (NCI).
This is part of a sample that, as a whole, favours compounds with a hit. Of some 79,000 tested, about 15% had one in any assay. A number with no mark means an inactive call. The source made the active and inactive calls. Cut-off read from the data, not from the text of the source: active = growth inhibition above about 70%; inactive = the rest.

Tests used:
[1] = NCI Yeast Anticancer Drug Screen. Data for the wt1 strain (AID 149);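 note: 0% = growth of vehicle-treated wt1 cultures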; settings: S. cerevisiae wt1 strain (SPY 50644) growth inhibition, active compounds read high
How it was run: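 wt1 yeast, compound-treated; % growth inhibition vs vehicle control.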

[2] = NCI Yeast Anticancer Drug Screen. Data for the rad50EPP+ strain (AID 151);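 note: 0% = growth of vehicle-treated control cultures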; settings: S. cerevisiae rad50 mutant strain, active compounds read high
How it was run: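 rad50EPP+ yeast treated with test compounds. Readout: growth vs vehicle control.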

[3] = NCI Yeast Anticancer Drug Screen. Data for the mgt1 strain (AID 153); settings: S. cerevisiae mgt1 mutant growth inhibition, active compounds read high
How it was run: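 Growth inhibition relative to vehicle controls was scored for the mgt1 yeast strain after compound exposure.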

[4] = NCI Yeast Anticancer Drug Screen. Data for the rad50 strain (AID 155);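 note: 0% = growth of vehicle-only cultures of the same strain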; settings: S. cerevisiae rad50 strain growth inhibition, active compounds read high
How it was run: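 Genetically altered yeast (DNA repair pathway); compound treatment; growth inhibition vs vehicle ctrl.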

[5] = NCI Yeast Anticancer Drug Screen. Data for the mec2-1 strain (AID 157); settings: S. cerevisiae mec2-1 strain, active compounds read high
How it was run: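 Growth inhibition is read against vehicle-treated controls after compound exposure of the mec2-1 yeast strain, which is defective in DNA damage repair or cell cycle control.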

[6] = NCI Yeast Anticancer Drug Screen. Data for the rad14 strain (AID 159);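 note: 0% = growth of vehicle-treated control cultures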; settings: S. cerevisiae rad14 strain growth inhibition, active compounds read high
How it was run: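 Test compounds were applied to a repair-deficient yeast strain. Its growth was then compared with that of cultures given vehicle alone, and inhibition was expressed relative to those controls.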

[7] = NCI Yeast Anticancer Drug Screen. Data for the sgs1 mgt1 strain (AID 161);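 note: 0% = growth of cultures given vehicle only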; settings: S. cerevisiae sgs1 mgt1 strain, active compounds read high
How it was run: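 Percent growth inhibition was derived by comparing compound-exposed mutant yeast with vehicle-exposed cultures. The strain carries alterations in DNA damage repair.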

[8] = NCI Yeast Anticancer Drug Screen. Data for the CLN2oe strain (AID 163);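 note: 0% = growth of vehicle-only control cultures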; settings: S. cerevisiae CLN2oe strain, active compounds read high
How it was run: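 Compound-treated yeast; growth vs vehicle ctrl = % inhibition. Genetically altered strain (cell-cycle control).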

[9] = NCI Yeast Anticancer Drug Screen. Data for the cln2 rad14 strain (AID 165);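 note: 0% = growth equal to vehicle treated cultures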; settings: S. cerevisiae cln2 rad14 strain, active compounds read high
How it was run: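 Growth inhibition, relative to vehicle-treated controls, is the read-out. The test organism is a yeast strain with defined genetic alterations, cln2 rad14.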

[10] = NCI Yeast Anticancer Drug Screen. Data for the bub3 strain (AID 167); settings: S. cerevisiae bub3 mutant strain, active compounds read high
How it was run: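 Yeast carrying a defined mutation is treated with each compound, and growth is compared with that of vehicle-exposed cells to give inhibition.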

[11] = NCI Yeast Anticancer Drug Screen. Data for the wt2 strain (AID 169);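 note: 0% = growth of vehicle-treated yeast cultures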; settings: S. cerevisiae wt2 strain growth inhibition, active compounds read high
How it was run: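 Compound exposure of yeast; growth compared with vehicle controls; inhibition reported.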

[12] = NCI Yeast Anticancer Drug Screen. Data for the mlh1 strain (AID 171);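 note: 0% = growth of vehicle-treated control cultures of the same strain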; settings: S. cerevisiae mlh1 strain growth inhibition, active compounds read high
How it was run: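 Compounds are applied to a genetically altered yeast strain, and its growth is compared with that of vehicle-treated cultures to give percent inhibition.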

[13] = NCI Yeast Anticancer Drug Screen. Data for the sgs1 strain (AID 173);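 note: 0% = growth of vehicle-only control cultures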; settings: S. cerevisiae sgs1 mutant, active compounds read high
How it was run: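 Compounds applied to genetically altered yeast; growth compared with vehicle-treated cultures to give % inhibition.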

[14] = NCI Yeast Anticancer Drug Screen. Data for the mlh1 rad18 strain (AID 175); settings: S. cerevisiae mlh1 rad18 strain growth inhibition, active compounds read high
How it was run: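 Cells of a genetically altered yeast strain, deficient in DNA damage repair, were treated with compound. Their growth was then compared with that of vehicle-treated cultures to give inhibition.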

[15] = NCI Yeast Anticancer Drug Screen. Data for the rad18 strain (AID 177); settings: S. cerevisiae rad18 mutant growth inhibition, active compounds read high
How it was run: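 Compounds are applied to a repair-deficient yeast strain, and growth is compared with that of vehicle-treated cultures to give percent inhibition.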

[16] = at 5.0 µM (retest, dose inferred, filed as 0.5)
[17] = at 50.0 µM (retest, dose inferred, filed as 5.0)

NC(=S)N/N=C1\c2ccccc2CCC1CCC1(O)CCc2ccccc2C1=O (stereo unspecified)
growth inhibition ([1]; at 1.2 µM): 21% | growth inhibition ([1]; at 3.7 µM): 24% | growth inhibition ([1]; at 11.0 µM): 19% | growth inhibition ([1]; at 33.0 µM): 44% | growth inhibition ([1]; at 100.0 µM): 80% (active) | growth inhibition ([2]; at 1.2 µM): 36% | growth inhibition ([2]; at 3.7 µM): 23% | growth inhibition ([2]; at 11.0 µM): 17% | growth inhibition ([2]; at 33.0 µM): 23% | growth inhibition ([2]; at 100.0 µM): 10% | growth inhibition ([3]; at 1.2 µM): 21% | growth inhibition ([3]; at 3.7 µM): 18% | growth inhibition ([3]; at 11.0 µM): 48% | growth inhibition ([3]; at 33.0 µM): 82% (active) | growth inhibition ([3]; at 100.0 µM): 84% (active) | growth inhibition ([4]; at 1.2 µM): 35% | growth inhibition ([4]; at 3.7 µM): 19% | growth inhibition [4, 16]: 2% | growth inhibition ([4]; at 11.0 µM): 49% | growth inhibition ([4]; at 33.0 µM): 84% (active) | growth inhibition [4, 17]: 52% | growth inhibition ([4]; at 50.0 µM): 86.8% (active) | growth inhibition ([4]; at 100.0 µM): 78% (active) | growth inhibition ([5]; at 1.2 µM): 5% | growth inhibition ([5]; at 3.7 µM): 13% | growth inhibition [5, 16]: -1% | growth inhibition ([5]; at 11.0 µM): 16% | growth inhibition ([5]; at 33.0 µM): 50% | growth inhibition [5, 17]: 55% | growth inhibition ([5]; at 50.0 µM): 88.2% (active) | growth inhibition ([5]; at 100.0 µM): 81% (active) | growth inhibition ([6]; at 1.2 µM): 2% | growth inhibition ([6]; at 3.7 µM): 7% | growth inhibition ([6]; at 11.0 µM): 47% | growth inhibition ([6]; at 33.0 µM): 82% (active) | growth inhibition ([6]; at 100.0 µM): 86% (active) | growth inhibition [7, 16]: 10% | growth inhibition [7, 17]: 88% (active) | growth inhibition ([7]; at 50.0 µM): 92.5% (active) | growth inhibition ([8]; at 1.2 µM): 38% | growth inhibition ([8]; at 3.7 µM): 36% | growth inhibition ([8]; at 11.0 µM): 42% | growth inhibition ([8]; at 33.0 µM): 64% | growth inhibition ([8]; at 100.0 µM): 82% (active) | growth inhibition [9, 16]: 18% | growth inhibition [9, 17]: 81% (active) | growth inhibition ([9]; at 50.0 µM): 89.7% (active) | growth inhibition ([10]; at 1.2 µM): 20% | growth inhibition ([10]; at 3.7 µM): 13% | growth inhibition [10, 16]: 17% | growth inhibition ([10]; at 11.0 µM): 34% | growth inhibition ([10]; at 33.0 µM): 84% (active) | growth inhibition [10, 17]: 83% (active) | growth inhibition ([10]; at 50.0 µM): 46.1% | growth inhibition ([10]; at 100.0 µM): 85% (active) | growth inhibition ([11]; at 1.2 µM): -8% | growth inhibition ([11]; at 3.7 µM): -7% | growth inhibition ([11]; at 11.0 µM): 13% | growth inhibition ([11]; at 33.0 µM): 62% | growth inhibition ([11]; at 100.0 µM): 83% (active) | growth inhibition ([12]; at 1.2 µM): 14% | growth inhibition ([12]; at 3.7 µM): 14% | growth inhibition ([12]; at 11.0 µM): 46% | growth inhibition ([12]; at 33.0 µM): 79% (active) | growth inhibition ([12]; at 100.0 µM): 81% (active) | growth inhibition ([13]; at 1.2 µM): 34% | growth inhibition ([13]; at 3.7 µM): 34% | growth inhibition ([13]; at 11.0 µM): 63% | growth inhibition ([13]; at 33.0 µM): 82% (active) | growth inhibition ([13]; at 100.0 µM): 84% (active) | growth inhibition [14, 16]: 0% | growth inhibition [14, 17]: 83% (active) | growth inhibition ([14]; at 50.0 µM): 93.3% (active) | growth inhibition ([15]; at 1.2 µM): 52% | growth inhibition ([15]; at 3.7 µM): 50% | growth inhibition ([15]; at 11.0 µM): 63% | growth inhibition ([15]; at 33.0 µM): 86% (active) | growth inhibition ([15]; at 100.0 µM): 81% (active)

O=C1C(/C=C/c2ccc(Cl)cc2)=NNC2N1N=C1NC(=O)C3(NN12)c1ccccc1-c1ccccc13 (stereo unspecified)
growth inhibition ([1]; at 1.2 µM): 1% | growth inhibition ([1]; at 3.7 µM): 2% | growth inhibition ([1]; at 11.0 µM): 1% | growth inhibition ([1]; at 33.0 µM): 2% | growth inhibition ([1]; at 100.0 µM): 6% | growth inhibition ([2]; at 1.2 µM): -1% | growth inhibition ([2]; at 3.7 µM): -3% | growth inhibition ([2]; at 11.0 µM): 1% | growth inhibition ([2]; at 33.0 µM): 0% | growth inhibition ([2]; at 100.0 µM): 10% | growth inhibition ([3]; at 1.2 µM): -2% | growth inhibition ([3]; at 3.7 µM): -2% | growth inhibition ([3]; at 11.0 µM): -2% | growth inhibition ([3]; at 33.0 µM): -13% | growth inhibition ([3]; at 100.0 µM): 4% | growth inhibition ([4]; at 1.2 µM): -7% | growth inhibition ([4]; at 3.7 µM): -15% | growth inhibition [4, 16]: -10% | growth inhibition ([4]; at 11.0 µM): -21% | growth inhibition ([4]; at 33.0 µM): -1% | growth inhibition [4, 17]: 22% | growth inhibition ([4]; at 50.0 µM): 83.3% (active) | growth inhibition ([4]; at 100.0 µM): 12% | growth inhibition ([5]; at 1.2 µM): 0% | growth inhibition ([5]; at 3.7 µM): 1% | growth inhibition [5, 16]: -10% | growth inhibition ([5]; at 11.0 µM): 0% | growth inhibition ([5]; at 33.0 µM): 5% | growth inhibition [5, 17]: 25% | growth inhibition ([5]; at 50.0 µM): 76.2% (active) | growth inhibition ([5]; at 100.0 µM): 9% | growth inhibition ([6]; at 1.2 µM): -1% | growth inhibition ([6]; at 3.7 µM): -2% | growth inhibition ([6]; at 11.0 µM): -1% | growth inhibition ([6]; at 33.0 µM): 0% | growth inhibition ([6]; at 100.0 µM): 5% | growth inhibition [7, 16]: -4% | growth inhibition [7, 17]: 22% | growth inhibition ([7]; at 50.0 µM): 73.5% (active) | growth inhibition ([8]; at 1.2 µM): -3% | growth inhibition ([8]; at 3.7 µM): -3% | growth inhibition ([8]; at 11.0 µM): 1% | growth inhibition ([8]; at 33.0 µM): 9% | growth inhibition ([8]; at 100.0 µM): 14% | growth inhibition [9, 16]: 18% | growth inhibition [9, 17]: 32% | growth inhibition ([9]; at 50.0 µM): 62.9% | growth inhibition ([10]; at 1.2 µM): -2% | growth inhibition ([10]; at 3.7 µM): 1% | growth inhibition [10, 16]: -19% | growth inhibition ([10]; at 11.0 µM): 0% | growth inhibition ([10]; at 33.0 µM): -2% | growth inhibition [10, 17]: -12% | growth inhibition ([10]; at 50.0 µM): 87.2% (active) | growth inhibition ([10]; at 100.0 µM): 1% | growth inhibition ([11]; at 1.2 µM): -2% | growth inhibition ([11]; at 3.7 µM): -2% | growth inhibition ([11]; at 11.0 µM): -2% | growth inhibition ([11]; at 33.0 µM): 1% | growth inhibition ([11]; at 100.0 µM): 4% | growth inhibition ([12]; at 1.2 µM): 0% | growth inhibition ([12]; at 3.7 µM): 0% | growth inhibition ([12]; at 11.0 µM): 1% | growth inhibition ([12]; at 33.0 µM): 2% | growth inhibition ([12]; at 100.0 µM): 4% | growth inhibition ([13]; at 1.2 µM): -1% | growth inhibition ([13]; at 3.7 µM): 0% | growth inhibition ([13]; at 11.0 µM): -1% | growth inhibition ([13]; at 33.0 µM): 1% | growth inhibition ([13]; at 100.0 µM): 3% | growth inhibition [14, 16]: -34% | growth inhibition [14, 17]: 62% | growth inhibition ([14]; at 50.0 µM): 87.7% (active) | growth inhibition ([15]; at 1.2 µM): -3% | growth inhibition ([15]; at 3.7 µM): -1% | growth inhibition ([15]; at 11.0 µM): -1% | growth inhibition ([15]; at 33.0 µM): 0% | growth inhibition ([15]; at 100.0 µM): 17%
